Measurements from paper PMC4336329 (PLoS ONE, 2015).
About 14,000 (4.5%) of roughly 310,000 compounds showed an effect of 50% or more. The effect is printed as a negative number. Many of the other results were omitted from the sample, so strong results are more common in it than they were.

Biological target: human ether-à-go-go-related gene (hERG) potassium channel (human, UniProt Q12809)
Assay: primary screen, population patch clamp on CHO cells stably expressing hERG; higher = less effect of the substance
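Further: peak tail current of the secondary pulse compared with the same well before compound.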

human ether-à-go-go-related gene (hERG) potassium channel, sequence (Q12809 whole entry, looked up): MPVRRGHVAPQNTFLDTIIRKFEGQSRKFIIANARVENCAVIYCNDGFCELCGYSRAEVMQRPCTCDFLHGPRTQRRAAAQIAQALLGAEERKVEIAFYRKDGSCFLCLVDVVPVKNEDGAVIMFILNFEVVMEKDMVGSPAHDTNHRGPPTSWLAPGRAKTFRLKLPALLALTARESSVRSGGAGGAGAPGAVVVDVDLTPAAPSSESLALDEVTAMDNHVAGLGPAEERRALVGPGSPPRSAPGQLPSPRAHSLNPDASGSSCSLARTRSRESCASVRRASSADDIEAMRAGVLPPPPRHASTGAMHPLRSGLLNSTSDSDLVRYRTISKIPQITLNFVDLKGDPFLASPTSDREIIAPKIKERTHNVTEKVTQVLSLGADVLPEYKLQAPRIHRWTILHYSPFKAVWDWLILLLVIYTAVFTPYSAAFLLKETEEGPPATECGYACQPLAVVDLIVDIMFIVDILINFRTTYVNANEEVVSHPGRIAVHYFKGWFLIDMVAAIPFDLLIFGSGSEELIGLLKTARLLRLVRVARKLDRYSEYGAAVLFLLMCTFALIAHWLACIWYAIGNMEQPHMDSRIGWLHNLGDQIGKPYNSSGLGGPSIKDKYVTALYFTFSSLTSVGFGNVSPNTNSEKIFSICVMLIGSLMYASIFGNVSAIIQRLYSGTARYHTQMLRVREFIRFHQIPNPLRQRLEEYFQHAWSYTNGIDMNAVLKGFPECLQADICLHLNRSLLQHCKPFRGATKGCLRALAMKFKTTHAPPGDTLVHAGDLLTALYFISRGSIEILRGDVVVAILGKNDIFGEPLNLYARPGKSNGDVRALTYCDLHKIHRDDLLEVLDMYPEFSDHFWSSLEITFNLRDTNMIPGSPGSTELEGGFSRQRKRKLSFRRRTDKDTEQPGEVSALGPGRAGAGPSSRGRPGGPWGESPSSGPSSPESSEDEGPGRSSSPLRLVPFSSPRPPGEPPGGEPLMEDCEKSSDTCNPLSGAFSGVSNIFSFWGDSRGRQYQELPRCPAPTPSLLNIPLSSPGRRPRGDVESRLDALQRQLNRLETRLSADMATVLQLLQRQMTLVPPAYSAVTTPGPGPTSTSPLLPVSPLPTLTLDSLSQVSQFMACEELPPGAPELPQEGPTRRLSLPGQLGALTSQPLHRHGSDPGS

Row | SMILES | hERG current change (%, negative = inhibition) at 10uM [%]
1 | CCC(=O)N1CCc2cc(S(=O)(=O)CCC(=O)NCc3cccc(OC)c3)ccc21 | 13.8
2 | Cc1nc2cc(-c3ccccc3)nn2c(C)c1CCC(=O)N1CCC2(CC1)OCCO2 | -47.2
3 | COc1ccc(-c2ccc(=O)n(Cc3ccc([N+](=O)[O-])cc3)n2)cc1 | -75
4 | COc1cccc(-n2c(Cc3cc(=O)[nH]c(=O)[nH]3)nnc2SCc2cccc(C(F)(F)F)c2)c1 | 15.8
5 | CCC(=O)NC(=S)N1CCN(c2ccc([N+](=O)[O-])cc2Cl)CC1 | -26.4
6 | COC(=O)NC1(C(=O)O)CCCC1 | -0.802
7 | O=C(CNc1cc(S(=O)(=O)N2CCOCC2)ccc1NCC1CCCO1)Nc1ccc(C(F)(F)F)cc1 (stereo not shown) | -30.4
8 | Cc1cc(NC(=O)CSc2nc3ccc(Cl)cc3[nH]2)no1 | 9.82
9 | COc1ccc(-c2nn(-c3ccccc3)cc2C(=O)N2c3ccc(C)cc3C3CN(C)CCC32)cc1 (stereo not shown) | -31.7
10 | CCCCN(CCCC)C(=O)/C=C/c1cccc([N+](=O)[O-])c1 | -68
11 | CC1(c2ccc3c(c2)OCCCO3)NC(=O)N(CC(=O)NCCc2ccccc2)C1=O (stereo not shown) | -7.38
12 | COC(=O)CCC(=O)OC1(C)C(=O)C2=CN(CCCOC(C)C)C(c3ccc(OC)cc3)=CC2=C(Br)C1=O (stereo not shown) | -22.7
13 | Cc1cccc(CS(=O)(=O)Cc2ccc(C(=O)O)o2)c1 | 16.5
14 | O=C(NN=C1CCN(Cc2ccccc2)CC1)c1ccccc1 | 7.78
15 | O=C(/C=C/c1ccc(O)cc1)c1ccc(O)cc1O | 9.4
16 | CCCCn1c(CN2CCN(C(=O)OCC)CC2)nc2c1c(=O)n(C)c(=O)n2C | -18.1
17 | COc1cc(CCCN2C(=O)C(=O)NC[C@@H]2CC2CCCCC2)cc(OC)c1OC | 4
18 | O=S(=O)(c1cccc(Br)c1)N1CCN(c2ccnc3cc(Cl)ccc23)CC1 | 8.43
19 | O=C(/C=C/c1ccccc1Cl)Nc1ccncc1 | -3.65
20 | CCCCc1nnc(NC(=O)CSCc2cc(=O)n3cc(C)sc3n2)s1 | 5.31
21 | Cc1ccc(S(=O)(=O)N(C)CC(=O)N(CC(C)C)C2CCS(=O)(=O)C2)cc1 (stereo not shown) | -2.85
22 | C#CCOCCOCCOCCNc1nc(N2CCN(C(=O)[C@H]([C@@H](C)CC)n3cc([C@@H](N)CO)nn3)CC2)nc(N2CCN(C(=O)[C@H]([C@@H](C)CC)n3cc([C@@H](N)CC(C)C)nn3)CC2)n1.Cl | 7.34
23 | CC(=O)Nc1ccc(NC(=O)CSc2nnc(-c3ccco3)n2Cc2ccco2)cc1 | -1.79
24 | Cc1ccc2oc3nc(C)c(C(=O)Nc4cccc(C(F)(F)F)c4)cc3c(=O)c2c1 | 6.48
25 | Cc1ccc(/C=N/NC(=O)c2ccc(Cn3cc([N+](=O)[O-])cn3)o2)cc1 | -65

Row | SMILES | hERG current change (%, negative = inhibition) at 10uM [%]
26 | C/C(=N\O)C(C)(C)Nc1ccccc1F | 4.26
27 | CC(C)OC(=O)c1ccc(NC(=O)Cn2c(-c3nonc3N)nc3ccccc32)cc1 | 18.4
28 | CC(=O)c1cccc(S(=O)(=O)N2CCC(c3nc4ccccc4[nH]3)CC2)c1 | -56.6
29 | O=C1C=C(NNC(=O)c2ccncc2)CC(c2ccccc2)C1 (stereo not shown) | -1.64
30 | COC(=O)C(=O)/C=C(\O)c1c(C)cc(C)cc1C | 14.9
31 | O=C(CN1CCC(NC(=O)Nc2ccccc2)CC1)Nc1ccc([N+](=O)[O-])cc1 | -64.4
32 | O=C(NCCc1c[nH]c2ccccc12)/C(=C/c1cccnc1)NC(=O)c1cccs1 | -19.1
33 | CCn1cc(CN2CCCC(C(=O)Nc3ccc(-c4nc5ccccc5[nH]4)cc3)C2)c(C)n1 (stereo not shown) | -21
34 | CNC(=O)/C=C/c1cccc(C(F)(F)F)c1 | 4.99
35 | CCCn1c2ccccc2c2cnn(CC(=O)NCCN(C)C)c(=O)c21 | -60.1
36 | O=C(OCC(=O)N1CCCc2ccccc21)c1cc(Br)ccc1O | 12.4
37 | CC(C)(CN1CCCC1)NS(=O)(=O)c1ccc(Cl)cc1 | 29.6
38 | CCN1CCCC1CNC(=O)C(=O)NC1CC1 (stereo not shown) | 10.3
39 | CC(=O)N(c1ccc2oc(=O)sc2c1)S(=O)(=O)c1cccc2cccnc12 | 5.98
40 | C=CCNc1nc(NCCN2CCOCC2)nc(N2CCOCC2)n1 | 18.6
41 | N#Cc1ccc(OCC(O)CN2CCN(CC(O)COc3ccc(C#N)cc3)CC2)cc1 (stereo not shown) | -86.1
42 | CSc1ccccc1OCc1cc(C(=O)NCCn2nc(C)cc2C)no1 | -0.00922
43 | CCN(CCCC(=O)c1ccc(F)cc1)CCc1ccccc1.Cl | -84.5
44 | COc1ccc(NC(=S)NCCN2CCOCC2)cc1 | 21.7
45 | CCCOc1ccc(C(=O)NNC(=S)NC(=O)c2ccccc2)cc1 | 23.4
46 | COc1ccc(C(=O)COC(=O)CCn2nnc(-c3cccs3)n2)cc1 | 10.6
47 | Cc1ccc(C2(C)NC(=O)N(CC(=O)N(Cc3ccccc3)C(C)(C)C)C2=O)cc1 (stereo not shown) | -1.1
48 | CCOC(=O)N1CCN(c2c(N3CCN(c4ccc(OC)cc4)CC3)c(=O)c2=O)CC1 | -46.6
49 | O=C(NCCN1CCN(c2ccccc2)CC1)Nc1cccc(Br)c1 | -58.1
50 | CC(C)OCCCN(C)C1CCN(S(=O)(=O)c2csc(C(N)=O)c2)CC1 | 13.1

Row | SMILES | hERG current change (%, negative = inhibition) at 10uM [%]
51 | CCn1c(SC)nnc1C1CCN(CC(=O)Nc2ccccc2N2CCOCC2)CC1 | -31
52 | O=C(C1=C[C@@H](c2coc3ccccc3c2=O)C[C@@H](OCc2ccc(CO)cc2)O1)N1CCN(Cc2ccccc2)CC1 | -48
53 | CC(C)(C)NCCCOc1ccc(Cl)cc1C(C)(C)C.O=C(O)C(=O)O | 1.96
54 | Br.COc1ccccc1N1Cc2ccccc2C1 | -13.2
55 | O=C(c1ccc2c(c1)OCCCO2)N1CCCCC1 | 11.7
56 | CC(C)(C)S(=O)(=O)c1ccc(S(=O)(=O)C(C)(C)C)s1 | 22.8
57 | O=C(COC(=O)/C=C/c1cccc(Br)c1)NC1CC1 | -2.84
58 | O=C(Nc1cc([N+](=O)[O-])ccc1N1CCCC1)c1ccco1 | -34.5
59 | CC(CN1CCCCC1)NC(=O)c1cc(-c2ccccn2)nc2ccc(Cl)cc12 (stereo not shown) | -21.8
60 | COc1ccc(N(C(=O)CNC(=O)c2ccco2)C(C(=O)NC2CCCCC2)c2ccco2)cc1 (stereo not shown) | 8.58
61 | Cc1onc(-c2ccccc2)c1-c1csc(N/N=C/c2ccccc2)n1 | 8.79
62 | CC(C)Oc1ccc(OCCCN2CCCCCC2)cc1.O=C(O)C(=O)O | -54.8
63 | CCO.N#Cc1c(SC(C(=O)O)c2ccccc2)nc2c(c1-c1cccs1)CCCC2 (stereo not shown) | 25.2
64 | COCCn1c(SC(C)C(=O)NCC2CCCO2)nc2scc(-c3ccc(F)cc3)c2c1=O (stereo not shown) | -66.5
65 | Cc1ccccc1C(=O)NC1CC2CCC(C1)N2Cc1ccccc1 (stereo not shown) | -25
66 | COc1cc(Cl)c(CC(=O)c2c[nH]c3ccccc23)cc1OC | 15.9
67 | COc1ccc(CCNC(=O)c2cc(S(=O)(=O)N(C)C)ccc2N2CCCC2)cc1OC | 5.99
68 | CCOC(=O)c1nc2cc3n(c(C)c-2c1C)C(C)C(C)=C3C.Cl (stereo not shown) | -42.8
69 | Cc1cccn2c(=O)c3cc(C(=O)NC4CCCC4)c(=N)n(CCCN4CCOCC4)c3nc12 | -74.7
70 | Cc1c(NC(=O)CN2CCN(c3ccccc3)CC2)c(=O)n(-c2ccccc2)n1C | 9.86
71 | CSc1ccc(/C=C(/NC(=O)c2ccc(C)cc2)C(=O)Nc2cccc(F)c2)cc1 | 6.66
72 | CSC1=NSC2=NC(=O)/C(=C\c3ccc(OC(=O)c4ccco4)cc3)C(=N)N12 | 9.54
73 | CSc1ccccc1C(=O)NCC(c1ccco1)N(C)C (stereo not shown) | 16.9
74 | Cc1ccc(NC(=S)N(CCN(C)C)Cc2cccs2)cc1C | -46.7
75 | CC(=O)Nc1ccccc1-c1nc2cc(C#N)c(C#N)cc2[nH]c1=O | -4.17

Row | SMILES | hERG current change (%, negative = inhibition) at 10uM [%]
76 | CCc1nn(CCCC(=O)NCc2ccc(OC(C)C)cc2)c(=O)c2cc3occc3n12 | -54.4
77 | O=C(CSc1nc(=O)n(CCN2CCOCC2)c2c1CCC2)Nc1ccc(OC(F)(F)F)cc1 | -71.8
78 | COc1ccc(NC(=O)CSc2nc3ccccc3c(=O)n2Cc2cccs2)c(OC)c1 | -6.23
79 | Cc1ccc(C(=O)NC2CC(=O)N(c3ccc4c(c3)OCCO4)C2)cc1[N+](=O)[O-] (stereo not shown) | 14.6
80 | CCS(=O)(=O)N1CCN(S(=O)(=O)c2ccc3c(c2)OCCO3)CC1 | 17.5
81 | Br.CCn1c(=N)n(CC(=O)C23CC4CC(CC(C4)C2)C3)c2ccccc21 | -32.3
82 | CC(C)(C)NC(=O)C(c1ccco1)N(C(=O)Cn1nnc(-c2ccc(F)cc2)n1)c1ccccc1 (stereo not shown) | -17.5
83 | CC(C)c1ccc2nc(NC(=O)C3CC3)sc2c1 | -55
84 | O=C(CSc1ncccn1)Nc1ccc(S(=O)(=O)N2CCCCC2)cc1 | -12.9
85 | COc1cccc(C(=O)C2CCCN(Cc3cnn(C(C)C)c3)C2)c1 (stereo not shown) | -43.6
86 | CCOC(=O)C1(Cc2ccccc2)CCCN(C(=O)c2ccc(-n3ccnc3)cc2)C1 (stereo not shown) | -58.4
87 | COc1ccccc1C(=O)N(C1=NC(C)CS1)c1ccc(Cl)cc1 (stereo not shown) | 7.94
88 | Cn1c2c(c(=O)c3ccccc31)CCCC2 | -4.88
89 | CNC(=S)N(CCO)Cc1cc2cc3c(cc2[nH]c1=O)OCO3 | 24
90 | CC1CCN(S(=O)(=O)c2ccc(NC(=O)C3CSC4(C)CCC(=O)N34)cc2)CC1 (stereo not shown) | -6.34
91 | Nc1cnc(Nc2ccc(Br)cc2)nc1N.O=S(=O)(O)O | -8.72
92 | O=C(C1CCCN(c2ncnc3c2nc2n3CCCCC2)C1)N1CCN(c2ccccc2F)CC1 (stereo not shown) | -72
93 | COc1ccc(CN2C(=O)C(C)S/C2=N/N=C/c2ccco2)cc1 (stereo not shown) | 6.37
94 | Br.CCN(CC)CCn1c(=N)n(CCOc2ccccc2)c2ccccc21 | -53.6
95 | Cl.O=C(CN1CCCC1)Nc1ccc(OC(F)(F)F)cc1 | -41.1
96 | CC1CN(CC(O)COc2ccc(C#N)cc2)CCN1CC(O)COc1ccc(C#N)cc1 (stereo not shown) | -77.2
97 | COC(=O)C1=C(C)N=c2s/c(=C/c3cccs3)c(=O)n2C1c1cccs1 (stereo not shown) | -7.35
